Bioassay records from PubChem.
This is a sample that favours compounds with a hit; in the whole collection about 2.9% have one here.
ABHD5-PLIN5 inh: inhibitors of human ABHD5-perilipin-5 interaction; Q00G26+Q8WTS1; inhibition, % at 4 µM; Split G. princeps luciferase complementation, luminescence, 4 h; actives 0.78% (n = 360,000);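 active = inhibition above the mean inhibition across every tested compound plus 3 SD, cut at about 22% in these data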;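 also: 0% = DMSO only wells and the 100% control is not disclosed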
DAGLB inhibitor: blocks human DAGLB lipase activity; Q8NCG7; HEK293T DAGLB membrane lysate, EnzChek fluorogenic substrate; inhibition, % at 5.17 µM; actives 0.059% (n = 340,000); AID 504411; in the data active = inhibition above about 34%;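 also: 0% = enzyme with vehicle and 100% = wells lacking enzyme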
Target sequence (Q8NCG7 whole entry, looked up): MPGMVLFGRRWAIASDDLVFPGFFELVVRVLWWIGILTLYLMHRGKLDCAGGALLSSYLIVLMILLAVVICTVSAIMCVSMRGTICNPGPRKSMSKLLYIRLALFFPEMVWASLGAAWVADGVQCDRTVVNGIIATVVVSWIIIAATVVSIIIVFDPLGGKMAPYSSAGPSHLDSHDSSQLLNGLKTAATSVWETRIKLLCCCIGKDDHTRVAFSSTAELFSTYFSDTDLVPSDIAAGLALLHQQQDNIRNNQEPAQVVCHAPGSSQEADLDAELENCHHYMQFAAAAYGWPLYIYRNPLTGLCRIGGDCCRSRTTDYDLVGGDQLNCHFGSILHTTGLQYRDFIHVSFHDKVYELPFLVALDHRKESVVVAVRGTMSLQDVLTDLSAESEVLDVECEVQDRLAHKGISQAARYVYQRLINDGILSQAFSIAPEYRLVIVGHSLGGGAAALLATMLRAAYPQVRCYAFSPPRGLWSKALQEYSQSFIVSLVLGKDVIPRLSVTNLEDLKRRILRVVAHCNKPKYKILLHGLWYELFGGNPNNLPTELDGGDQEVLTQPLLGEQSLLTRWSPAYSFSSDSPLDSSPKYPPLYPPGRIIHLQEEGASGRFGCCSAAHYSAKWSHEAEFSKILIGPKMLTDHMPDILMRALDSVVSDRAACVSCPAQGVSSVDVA
HGIII-sPLA2 inh: Blocks human group III sPLA2 activity | inhibition, % at 12.2 µM | QFRET BODIPY PC-A2 liposome hydrolysis, fluorescence | Q9NZ20 | actives 0.56% (n = 370,000);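 active = inhibition above mean plus 3 SD of compounds lying within the high and low control bounds, cut at about 19% in these data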;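 also: 0% = median of test compound wells and 100% = no enzyme DMSO wells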
H9c2 protect: modulators protecting cardiomyocytes from myocardial damage; H9c2 cardiomyocytes, H2O2 injury protection, ATPLite, 2 h; protection from H2O2 cell death, % at 20 µM; actives 0.63% (n = 360,000); AID 588492;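 active = compounds giving at least 50% protection of heart cells from peroxide-induced death in the single-dose screen, raw or plate-pattern-corrected value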;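 also: 0% = DMSO wells with peroxide and 100% = DMSO wells without peroxide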
Rtt109 HAT inh: blocks Candida albicans Rtt109/Vps75 acetyltransferase activity. Q5AAJ8. purified Rtt109/Vps75, ThioGlo CoA-SH fluorescence, 4 h. inhibition, % at 34.9 µM. actives 0.16% (n = 330,000). AID 540336;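 active = inhibition of at least 50% in every replicate; inconclusive = best replicate reaches 50% inhibition but some replicates fall short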
Myeloid diff MLP: myeloid differentiation induction | actives 1% (n = 360,000) | calls only at 10 µM | ER-HoxA9 myeloid progenitors, lysozyme-GFP differentiation, flow cytometry;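 active = normalized GFP-positive differentiation at or above the plate's own cutoff, the solvent-only control mean plus 3 SD; inconclusive = no clear call, values can overlap the other calls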;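 also: cells exposed to compound for four days before flow analysis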
sPLA2 confirm: human GIII-sPLA2 inhibition, confirmation. shares compounds with HGIII-sPLA2 inh. recombinant hGIII-sPLA2, BODIPY PC-A2 QFRET fluorescence. inhibition, % at 12.2 µM. actives 34% (n = 2,000). AID 743280;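 active = mean inhibition across triplicates above the hit cutoff set in the earlier primary screen, cut at about 19% in these data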;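 also: 0% = enzyme with DMSO and 100% = DMSO wells lacking enzyme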
535nm interf: counter-screen for HGIII-sPLA2 inhibitors: 535nm fluorescence interference; inhibition, % at 12.2 µM; actives 8.5% (n = 2,000); shares compounds with HGIII-sPLA2 inh; BODIPY FL product fluorescence interference, QFRET; AID 743282;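 active = average inhibition above the solvent-only control mean plus 3 SD, cut at about 6% in these data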;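 also: 0% = DMSO with substrate plus product and 100% = DMSO with substrate alone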
535nm interf DR: interferes with 535nm fluorescence in dose response counter-screen | BODIPY FL product fluorescence interference, cell-free | shares compounds with HGIII-sPLA2 inh | IC50, µM | 240 tested, under 10 active;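 active = IC50 at or below 10 µM; inactive = IC50 above 10 µM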
* marks the source's active call; other numbers are inactive results; i = inactive; u = inconclusive; x = no result given.

SMILES	ABHD5-PLIN5 inh	DAGLB inhibitor	HGIII-sPLA2 inh	H9c2 protect	Rtt109 HAT inh	Myeloid diff MLP	sPLA2 confirm	535nm interf	others
COc1cccc(OCC(=O)NNC(=O)c2ccc3ccccc3c2O)c1	2.0	7.1	36.3*	12.3	-7.5	i	33.4*	3.4	535nm interf DR=>122
C=C(C)c1cccc(C(C)(C)NC(=O)Nc2ccccc2OCC)c1	-0.5	-8.2	20.9*	14.9	-1.1	i	-0.2	-6.6
CCN=c1scc(-c2ccc(F)cc2)n1/N=C/c1ccccn1	-4.6	-4.5	-5.5	-34.1	12.1	i	x	x
CCN(CC)CCNC(=S)Nc1ccc(Cl)cc1	0.9	2.3	21.2*	5.0	23.3	i	13.4	-6.8
Cc1ccc(NC(=O)C2CCCO2)cc1[N+](=O)[O-] (stereo unspecified)	3.5	-1.2	20.5*	0.7	-1.3	i	0.8	-1.7
O=C(NCCN1CCOCC1)c1cc(Sc2ccccc2Cl)nc2ccccc12	x	x	19.2*	x	x	x	-1.9	-17.4
O=C1C=CC(=O)N1CCCCCCN1C(=O)C=CC1=O	x	x	4.0	x	x	x	x	x
CC(C)(C)Cc1c(-c2ccco2)nc2ccc(Cl)cn12	14.8	x	-1.2	-3.2	x	i	x	x
CC(NC(=O)c1cccs1)C(S)c1ccccc1 (stereo unspecified)	-9.0	0.9	-0.3	10.7	4.6	i	x	x
Nc1[nH]c(C(=O)c2ccccc2)c(-c2ccccc2C(F)(F)F)c1C(=O)c1cccs1	-2.0	x	19.8*	x	x	i	9.9	-5.9
O=C(NCCCN1CCOCC1)c1ccc(CS(=O)(=O)c2ccc(Br)cc2)o1	7.2	1.8	-2.8	-7.9	3.6	i	x	x
Fc1ccc(C2=Nc3cccc4cccc(c34)N2)cc1	-0.9	-3.5	8.7	-5.4	x	i	x	x
C1=CCC(CN2CCN(C3CCCCCC3)CC2)CC1 (stereo unspecified)	2.6	2.9	19.7*	0.0	-4.9	i	-0.2	-14.1
Cc1cccc(NC(=S)NNC(=O)c2ccccc2OC(F)F)c1	-1.6	-1.6	23.3*	3.6	1.6	i	35.6*	-4.0
CSc1ccc(-c2cccc([N+](=O)[O-])c2)nn1	14.8	-2.0	2.6	-1.7	6.8	i	x	x
Cc1cccc(NC(=O)CC2NCCNC2=O)c1 (stereo unspecified)	-0.3	-0.5	4.1	9.6	-0.7	i	x	x
O=C(Nc1ccccc1-c1ccccc1)c1ccccc1	1.4	-2.5	-2.6	0.1	11.5	i	x	x
O=C(CNc1cccc(S(=O)(=O)N2CCCCCC2)c1)Nc1cccc([N+](=O)[O-])c1	-1.0	-5.4	-41.0	-13.0	5.3	i	x	x
CCN(CC)c1ccc(/C=N/NC(=O)c2nnn(-c3nonc3N)c2C(C)C)c(O)c1	-4.3	7.4	23.8*	26.1	0.6	u	45.9*	7.6*
CCn1cc(-c2n[nH]c(=S)n2-c2ccc(C)cc2Br)c(=O)c2ccc(C)nc21	-0.5	3.5	-2.5	3.7	5.0	i	x	x
O=c1[nH]c(NNC(=S)NCc2ccccc2)nc2c1C1(CCCCC1)Cc1ccccc1-2	-10.2	3.3	22.9*	-3.6	5.9	i	31.7*	9.4*
COC(=O)c1c(Sc2ccccc2)c2ccccc2n1C	0.5	-11.0	19.5*	4.1	3.9	i	0.9	-4.1
CC[C@@H](C)[C@@H]1CN([C@@H](CN2CCC[C@H]2CN2C(N)=NC[C@H]2C(C)C)C(C)C)C(=N)N1CCCC1CCCC1	16.3	-0.4	4.4	-6.7	12.0	i	x	x
Cc1cc(Br)cc(C)c1NC(=O)c1ccccc1[N+](=O)[O-]	6.8	-3.3	21.4*	5.7	3.1	i	4.4	-7.0
COc1cc(OC)c(C2C(C#N)=C(C)NC(C)=C2C#N)c(C(=O)O)c1	5.6	0.3	23.7*	3.2	5.9	i	0.6	-5.1
SMILES	ABHD5-PLIN5 inh	DAGLB inhibitor	HGIII-sPLA2 inh	H9c2 protect	Rtt109 HAT inh	Myeloid diff MLP	sPLA2 confirm	535nm interf	others
CCCN(CCC)C(=O)C[n+]1cccc(/C=N/O)c1	-0.8	0.7	20.2*	-7.0	4.4	i	4.9	-4.8
c1ccc(-c2csc(-c3ccc(-c4csnn4)cc3)n2)cc1	1.1	-6.0	21.2*	-21.9	-6.5	i	-0.9	-0.7
Cn1c(=O)[nH]c(=O)c2c1nc(SCCCO)n2CCCc1ccccc1	-3.1	-1.6	2.0	0.5	4.6	i	x	x
C[C@H](CO)N1C[C@H](C)[C@@H](CN(C)C(=O)Nc2cccc(Oc3ccccn3)c2)OCc2cnnn2CCCC1=O	-4.2	1.2	0.8	1.8	x	i	x	x
O=C(NCc1ccco1)c1nc(-c2ccc(F)cc2)no1	-2.6	-4.6	-1.3	-3.8	-3.6	i	x	x
Nc1cccnc1S(=O)(=O)c1ccccc1	1.7	-2.5	-0.3	-3.2	6.9	i	x	x
O=C(Cc1ccccc1)NCCSCc1ccccc1	-4.2	-4.2	2.7	0.1	1.0	i	x	x
CC(C)CC(=O)N1CCN(c2ccc([N+](=O)[O-])c(NCc3ccccc3)c2)CC1	-0.5	1.1	-22.2	2.1	3.1	i	x	x
CS/C(N)=N/N=C/c1cc(Br)cc(Br)c1O	-9.9	1.4	38.0*	3.1	-10.5	i	34.0*	6.8*
COc1ccc(Nc2nc(-c3ccc(OC)cc3)cs2)cc1	-5.4	1.4	2.7	-3.6	-1.8	i	x	x
Cc1cccc(N2CCN(C(=O)CCN3C(=S)NC(C)(C)CC3C)CC2)c1C (stereo unspecified)	-7.0	1.6	28.1*	-5.4	11.4	i	11.6	-14.1
O=C(O)c1cc(O)c2c(c1)[C@H]([C@H]1c3cc(C(=O)O)cc(O)c3C(=O)c3c(O[C@@H]4O[C@H](CO)[C@@H](O)[C@H](O)[C@H]4O)cccc31)c1cccc(OC3O[C@H](CO)[C@@H](O)[C@H](O)[C@H]3O)c1C2=O (stereo partly specified)	1.0	5.2	27.2*	15.0	16.8	i	2.8	0.7
O=C(NNC(=S)NC(=O)c1ccccc1[N+](=O)[O-])c1ccccc1[N+](=O)[O-]	-3.1	1.9	22.6*	-0.8	1.8	i	24.0*	-0.3
Cc1ccc(OCC(=O)Nc2ccc(S(=O)(=O)N3CCCCC3)cc2)c([N+](=O)[O-])n1	-0.7	-1.9	-9.3	-1.0	-5.1	i	x	x
COc1ccc2c(c1)cc(C(=O)N/N=C/c1c(O)c(C(=O)O)cc3ccccc13)n2C	0.2	7.3	19.2*	-1.6	-9.1	i	16.5	2.1
O=C(Cn1c(=O)cnc2ccccc21)Nc1ccccc1N1CCOCC1	11.9	-6.3	0.7	-1.5	15.7	i	x	x
